# Measured values taken from PubChem BioAssay AID463173 (ICCB-Longwood Screening Facility, Harvard Medical School, 2010).
# In all, about 52,000 compounds went through this assay and about 4,300 (8.3%) were called active. The list comes from a sample in which actives are over-represented; it also holds similar structures and randomly drawn compounds. Unmarked numbers belong to inactive results. Rule as the data show it: active = survival mostly below about 52% (no sharp cut-off); inactive = mostly above about 56%.
# Test system: DeltatarO mutant
# Assay: S. aureus survival, RN4220 and DeltatarO strains – OD600, teichoic acid synthesis inhibitors, primary screen (AID 463173)
# Settings: S. aureus RN4220 wild type/DeltatarO growth, OD600, 18 h, stronger effect = lower value, screened at 18.75 µg/mL (by protocol)
row,SMILES,survival
1,CSc1nc(C)cc(Nc2cccc(C(=O)O)c2)n1,63%
2,O=C(Nc1sc2c(c1C(=O)NCc1ccccc1)CCCC2)c1cc(=O)c2ccccc2o1,67%
3,COc1ccc(-c2nc(S(=O)(=O)c3ccc(Cl)cc3)c(NCc3ccccc3)o2)cc1,136%
4,CN(C)c1ccc(C(=O)Nc2c(C(=O)NC(C)(C)C)oc3ccccc23)cc1,57%
5,COc1ccc(-c2nc(C)c(CCNC(=O)C(=O)Nc3ccccc3F)s2)cc1,115%
6,COc1ccc(-c2nc(SCC(=O)NC(C)CCc3ccccc3)n[nH]2)cc1 (stereo not given),17% (active)
7,CCc1ccc(NC(=O)CSc2nnc(C(C)C)n2CC)cc1,96%
8,COc1ccc(CCNC(=O)c2cc3sccc3n2Cc2ccc(Cl)cc2)cc1OC,88%
9,O=C(CSc1c2c(nc3ccccc13)CCC2)Nc1ccc(F)cc1F,69%
10,Cc1ccc(NC(=O)N2CCN(c3nnc(C)c4c(C)n(-c5ccccc5)nc34)CC2)cc1Cl,94%
11,CC(C)N(Cc1nc(-c2ccc(Cl)cc2)no1)C(=O)c1ccco1,68%
12,O=C(NC1CCCCCC1)c1ccc2c(c1)sc1nc(-c3ccccc3)cn12,55%
13,COc1ccc(-c2nnn(CC(=O)N(Cc3ccccc3)C(C)C(=O)NC3CCCC3)n2)cc1OC (stereo not given),84%
14,COC(=O)c1cc2sccc2n1CC(=O)Nc1ccc(OC)c(OC)c1,86%
15,Cc1ccc(CCNC(=O)CCn2c(=O)c3cccn3c3ccc(F)cc32)cc1,39% (active)
16,CCS(=O)(=O)c1ncc(Cl)c(C(=O)NCc2ccccc2)n1,50%
17,Cc1cccc(C(=O)N2CCc3cc(CNS(=O)(=O)c4cccs4)ccc32)c1,74%
18,CCOC(=O)c1c(NC(=O)/C=C/c2ccc(C)cc2)sc2c1CCCC2,22% (active)
19,O=C(O)C1C(c2ccccc2)C(C(=O)N2CCCCC2)C1c1ccccc1 (stereo not given),101%
20,Cc1ncc(CO)c2c1Oc1nc(-c3ccccc3)nc(SCC(=O)N3CCCCC3)c1C2,85%
21,COc1ccc2oc(-c3cccc(NC(=O)c4cc([N+](=O)[O-])ccc4N4CCOCC4)c3)nc2c1,49%
22,COCCCNC(=O)CSc1nc2cc3c(cc2c(=O)n1CCCC(=O)NCc1ccc2c(c1)OCO2)OCO3,84%
23,CCC(Sc1nc2ncccc2[nH]1)C(=O)Nc1ccccc1F (stereo not given),112%
24,CCn1ccc2c(OCC(=O)Nc3ccc(OC)cc3OC)cccc2c1=O,20% (active)
25,COc1ccc(NC(=O)CC(C)S(=O)(=O)c2cc3c(cc2C)NC(=O)CO3)cc1OC (stereo not given),88%
